Earlier results in PubChem BioAssay AID977610.
Hit rate of the full screen: of about 3,600 compounds, about 3,600 (100%) were called active. Cut-off not given; nearly all actives show Ki up to about 18000 µM. So high a share suggests a set chosen from earlier hits. This is one part of the list. Where a SMILES comes first, the peptide text is derived from it. Non-standard residues stand in square brackets, D forms with d. Square brackets hold non-standard residues; d marks the D form. Residues, ends and D or L forms follow the SMILES beside them. Peptide text beside a SMILES is read from it. [ ]: non-standard residue; d: D form. Orn(CH(NH2)2) = NC(N)NCCC[C@H](N)C(=O)O; Ahx = NCCCCCC(=O)O

Test: PubChem AID 977610
Conditions: PDB protein-ligand complexes, literature Ki

**Q.** For CC(C)C[C@H](NC(=O)[C@H](CS)NC(=O)[C@@H]1CCCN1C(=O)[C@@H](NC(=O)[C@@H]1CCCN1C(=O)[C@@H]1CCCN1C(=O)[C@H](CS)NC(=O)[C@H](Cc1ccc(O)cc1)NC(=O)[C@H](CC(N)=O)NC(=O)[C@@H](NC(=O)[C@H](CCC(N)=O)NC(=O)[C@H](CS)NC(=O)CN)C(C)C)C(C)C)C(N)=O (H-GCQVNYCPPVPCL-NH2), which Ki (protein: urokinase-type plasminogen activator (uPA), PDB entry 4mny) is on record?
**A.** Its Ki is 1.96 µM (active).

**Q.** For CC(C)C[C@H](NC(=O)[C@H](CC(C)C)NC(=O)[C@H](Cc1cnc[nH]1)NC(=O)[C@H](CCCNC(N)N)NC(=O)[C@H](CC(C)C)NC(=O)[C@H](CC(C)C)NC(=O)[C@H](CC(C)C)NC(=O)[C@@H]1CCCN1C(=O)[C@H](Cc1cnc[nH]1)NC(=O)[C@@H](N)CCCNC(N)N)C(=O)N[C@@H](CCC(N)=O)C(=O)N[C@@H](CC(N)=O)C(=O)O (H-[Orn(CH(NH2)2)]HPLLL[Orn(CH(NH2)2)]HLLQN-OH), which Ki (protein: Estrogen receptor beta, PDB entry 4j24) is on record?
**A.** The Ki was 0.05 µM (active).

**Q.** With O=C(NCC1(C2NC(c3ccccc3)=CS2)CCOCC1)c1cccc(-c2noc(C(F)(F)F)n2)c1 (configuration not stated) as the molecule, how does the Ki (protein: HISTONE DEACETYLASE 7, PDB entry 3znr) read?
**A.** Its Ki is 0.036 µM (active).

**Q.** With Cc1ccc(Nc2ccccc2C(=O)O)c(C(=O)O)c1 as the molecule, how does the Ki (protein: Anthranilate phosphoribosyltransferase, PDB entry 4gkm) read?
**A.** The Ki was 6.8 µM (active).

**Q.** Which Ki (protein: Nicotinate-nucleotide pyrophosphorylase [carboxylating], PDB entry 4kww) does the source give for O=C(O)c1ccccc1C(=O)O here?
**A.** Its Ki is 2.8 µM (active).

**Q.** With O=C(O)c1ccccc1Nc1ccccc1C(=O)O as the molecule, how does the Ki (protein: Anthranilate phosphoribosyltransferase, PDB entry 4ij1) read?
**A.** Its Ki is 4 µM (active).

**Q.** For O=C(O)c1ccccc1Nc1cccc(Nc2ccccc2C(=O)O)c1C(=O)O, which Ki (protein: Anthranilate phosphoribosyltransferase, PDB entry 4m0r) is on record?
**A.** Its Ki is 6.2 µM (active).

**Q.** With Cc1ccc(C(=O)O)c(Nc2c(C)cccc2C(=O)O)c1 as the molecule, how does the Ki (protein: anthranilate phosphoribosyltransferase (AnPRT; trpD), PDB entry 4giu) read?
**A.** The Ki was 4.7 µM (active).

**Q.** For NC(=O)SCC(=O)Nc1ccccc1C(=O)O, which Ki (protein: Human cathepsin K mutant C25S, PDB entry 4leg) is on record?
**A.** Its Ki is 28 µM (active).

**Q.** For Nc1ccn([C@@H]2O[C@H](CO)[C@@H](O)[C@H]2O[P+](O)(O)O)c(=O)n1, which Ki (protein: Bos taurus ribonuclease A, PDB entry 1jvu) is on record?
**A.** Its Ki is 7 µM (active).

**Q.** Which Ki (protein: Bos taurus ribonuclease A, PDB entry 1rpf) does the source give for Nc1ccn([C@@H]2O[C@H](CO)[C@@H](O[P+](O)(O)O)[C@H]2O)c(=O)n1 here?
**A.** Its Ki is 103 µM (active).

**Q.** With Nc1ccn([C@@H]2O[C@H](CO[P+](O)(O)O)[C@@H](O)[C@H]2O)c(=O)n1 as the molecule, how does the Ki (protein: Bos taurus ribonuclease A, PDB entry 1rnm) read?
**A.** Its Ki is 844 µM (active).

**Q.** Which Ki (protein: Endothiapepsin, PDB entry 4kup) does the source give for Cc1cc(C)c(/C=N/NC(=O)[C@@H](N)Cc2c[nH]c3ccccc23)c(C)c1 here?
**A.** Its Ki is 6 µM (active).

**Q.** Which Ki (protein: Plasmodium vivax N-myristoyltransferase, PDB entry 2yne) does the source give for Cc1nn(C)c(C)c1Cc1nnc(-c2sc3ccccc3c2OC2CCNCC2)o1 here?
**A.** The Ki was 0.0027 µM (active).

**Q.** With CC[C@H](C)[C@H](NC(=O)[C@H](CO)NC(=O)[C@@H](NC(=O)[C@@H]1CCCN1C(=O)[C@H](Cc1c[nH]c2ccccc12)NC(=O)[C@H](CCCNC(N)N)NC(=O)[C@@H](N)CO)[C@@H](C)O)C(=O)N[C@@H](CC(C)C)C(=O)O (H-S[Orn(CH(NH2)2)]WPTSIL-OH) as the molecule, how does the Ki (protein: Tax1-binding protein 3, PDB entry 4e3b) read?
**A.** Its Ki is 0.9 µM (active).

**Q.** For H-SRWPTTRL-OH, which Ki (protein: CFTR Associated Ligand (CAL) PDZ domain, PDB entry 4k76) is on record?
**A.** Its Ki is 4.5 µM (active).

**Q.** Which Ki (protein: Acyl-[acyl-carrier-protein]--UDP-N-acetylglucosamine O-acyltransferase, PDB entry 2aq9) does the source give for CC[C@H](C)[C@H](NC(=O)[C@@H]1CCCN1C(=O)[C@H](CC(=O)O)NC(=O)[C@H](CC(C)C)NC(=O)[C@H](C)NC(=O)[C@@H](N)Cc1c[nH]c2ccccc12)C(=O)N[C@@H](C)C(=O)NCC(=O)N[C@@H](CCCCN)C(=O)N[C@@H](Cc1c[nH]c2ccccc12)C(=O)N[C@@H](CO)C(=O)N[C@@H](CCCNC(N)N)C(=O)O (H-WALDPIAGKWS[Orn(CH(NH2)2)]-OH) here?
**A.** Its Ki is 0.05 µM (active).

**Q.** For CC[C@H](C)[C@H](NC(=O)[C@H](CO)NC(=O)[C@@H](NC(=O)[C@@H]1CCCN1C(=O)[C@H](Cc1c[nH]c2ccccc12)NC(=O)[C@@H](N)CCCNC(N)N)[C@@H](C)O)C(=O)N[C@@H](CC(C)C)C(=O)O (H-[Orn(CH(NH2)2)]WPTSIL-OH), which Ki (protein: Golgi-associated PDZ and coiled-coil motif-containing protein, PDB entry 4e35) is on record?
**A.** Its Ki is 24 µM (active).

**Q.** For CC[C@H](C)[C@H](NC(=O)[C@H](CCCNC(N)N)NC(=O)CNC(=O)[C@@H](NC(=O)[C@@H](NC(=O)[C@@H](NC(=O)[C@@H](NC(=O)[C@H](CO)NC(=O)CN)C(C)C)C(C)C)[C@@H](C)CC)C(C)C)C(=O)N[C@H](C(=O)N[C@@H](CC(C)C)C(=O)N[C@@H](CO)C(=O)O)[C@@H](C)CC (H-GSVVIVG[Orn(CH(NH2)2)]IILS-OH), which Ki (protein: HCV NS3 protease, PDB entry 1dxp) is on record?
**A.** The Ki was 0.027 µM (active).

**Q.** Which Ki (protein: interleukin-8(IL-8), PDB entry 1ilq) does the source give for CSCC[C@H](NC(C)=O)C(=O)N[C@@H](Cc1c[nH]c2ccccc12)C(=O)N[C@@H](CC(=O)O)C(=O)N[C@@H](Cc1ccccc1)C(=O)N[C@@H](CC(=O)O)C(=O)N[C@@H](CC(=O)O)C(=O)NCCCCCC(=O)N[C@@H](CCSC)C(=O)N1CCC[C@H]1C(=O)N1CCC[C@H]1C(=O)N[C@@H](C)C(=O)N[C@@H](CC(=O)O)C(=O)N[C@@H](CCC(=O)O)C(=O)N[C@@H](CC(=O)O)C(=O)N[C@@H](Cc1ccc(O)cc1)C(=O)N[C@@H](CO)C(=O)N1CCC[C@H]1C(N)=O (Ac-MWDFDD[Ahx]MPPADEDYSP-NH2) here?
**A.** The Ki was 13 µM (active).

**Q.** With H-GGGGGGAVPGSWPW-OH as the molecule, how does the Ki (protein: Chymotrypsinogen A, PDB entry 1oxg) read?
**A.** The Ki was 2.7e-05 µM (active).

**Q.** Which Ki (protein: Neuraminidase, PDB entry 4ks5) does the source give for CCC(CC)O[C@@H]1CC(C(=O)O)=C[C@H](n2cc(C(C)(C)O)nn2)[C@H]1NC(C)=O here?
**A.** Its Ki is 0.13 µM (active).

**Q.** With CCC(CC)O[C@@H]1CC(C(=O)O)=C[C@H](n2cc(CCCO)nn2)[C@H]1NC(C)=O as the molecule, how does the Ki (protein: Neuraminidase, PDB entry 4ks3) read?
**A.** Its Ki is 0.43 µM (active).

**Q.** With CCC(CC)O[C@@H]1CC(C(=O)O)=C[C@H](n2cc([C@H](O)CC)nn2)[C@H]1NC(C)=O as the molecule, how does the Ki (protein: Neuraminidase, PDB entry 4ks4) read?
**A.** The Ki was 0.072 µM (active).

**Q.** For CCn1c(O)cc(=O)n(CC)c1=S, which Ki (protein: AmpC beta-lactamase, PDB entry 4kz8) is on record?
**A.** Its Ki is 1600 µM (active).

**Q.** For O=C(O)c1ccc(CCNS(=O)(=O)c2ccsc2C(=O)O)cc1, which Ki (protein: AmpC beta-lactamase from E. coli, PDB entry 4jxv) is on record?
**A.** The Ki was 31 µM (active).

**Q.** With O=C(O)C(=O)CO as the molecule, how does the Ki (PDB entry 4mfe) read?
**A.** The Ki was 5400 µM (active).
